SW480 rereplic = A quantitative high throughput screen for small molecules that induce DNA re-replication in SW480 colon adenocarcinoma cells. SW480 DNA re-replication, Hoechst DNA content imaging, 48 h. Potency, µM (titrated, usually from 46.1 µM), actives largely listed as activators. 1.8% of 340,000 active; note: nearly all actives have a fitted effect of over 55% in size
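Image-based DNA-content assay: after two days of treatment, nuclei were labelled with the DNA dye Hoechst and imaged, and hits were compounds raising the count of nuclei showing high fluorescence intensity.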
KB-3-1 cytotox = qHTS assay for MDR1-selective chemotherapeutics: Primary screen using the parental adenocarcinoma cell KB-3-1 | 1.4% of 400,000 active | Potency, µM (top dose mostly 46.1 µM), actives largely listed as cytotoxic | AID 1347075, 2019 | KB-3-1 viability, CellTiter-Glo ATP luminescence, 72 h; note: nearly all actives have a fitted effect of over 60% in size
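Screening of KB-3-1 cells (DMEM, 10% FBS, phenol-red free) ran from lowest to highest compound concentration; after 72 h at 37 °C viability was read luminescently and curves fitted.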
KB-V1 cytotox = qHTS assay for MDR1-selective chemotherapeutics: Primary screen using the drug-selected MDR subline cells KB-V1; KB-V1 MDR cells viability, CellTiter-Glo, 72 h; Potency, µM (top dose mostly 46.1 µM), most hits filed as cytotoxic; 3.4% of 400,000 active; note: nearly all actives have a fitted effect of over 60% in size
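KB-V1 cells (P-gp-expressing MDR subline of KB-3-1) in phenol-red-free DMEM with 10% FBS were exposed to library compounds over a concentration series for 72 h at 37 degrees C. Viability read by CellTiter-Glo luminescence; concentration-effect curves fitted after normalization.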
D3 antag = qHTS of D3 Dopamine Receptor Antagonist: qHTS | D(3) dopamine receptor (Homo sapiens), P35462 | D3R cells, DiscoveRx beta-arrestin luminescence, antagonist mode; hits give low values | max response, negative = inhibition, % | 2.5% of 360,000 active | AID 652054, 2013; in the data active = max response below about -50%; inconclusive = no clear call, values can overlap the other calls
Target sequence (P35462 whole entry, looked up): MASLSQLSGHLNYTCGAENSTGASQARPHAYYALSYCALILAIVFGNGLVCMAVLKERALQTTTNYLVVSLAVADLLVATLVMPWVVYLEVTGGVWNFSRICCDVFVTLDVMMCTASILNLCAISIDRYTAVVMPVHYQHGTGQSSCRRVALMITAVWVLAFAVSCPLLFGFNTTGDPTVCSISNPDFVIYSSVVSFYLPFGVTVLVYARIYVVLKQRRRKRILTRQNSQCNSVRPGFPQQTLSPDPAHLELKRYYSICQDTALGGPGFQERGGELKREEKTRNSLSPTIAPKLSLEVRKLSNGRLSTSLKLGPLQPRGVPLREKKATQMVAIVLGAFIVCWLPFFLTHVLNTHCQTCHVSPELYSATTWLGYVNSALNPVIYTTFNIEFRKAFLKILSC
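Cells plated overnight at 1500 cells/well, then exposed to library compounds with dopamine controls for 90 minutes at 37 degrees C. DiscoveRx reagent added for 30–60 minutes at room temperature; luminescence read, quantitative HTS format.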
MCF10A rerep = A quantitative high throughput screen for small molecules that induce DNA re-replication in MCF 10a normal breast cells. 2.9% of 350,000 active. AID 624296, 2012. MCF 10A DNA re-replication, Hoechst nuclear intensity, 48 h. Potency, µM (top dose mostly 46.1 µM), usual class: activators; note: nearly all actives have a fitted effect of over 50% in size
DRD3 agonist = qHTS of D3 Dopamine Receptor Agonist: qHTS. D(3) dopamine receptor (Homo sapiens), P35462. D3R DiscoveRx beta-arrestin cells, luminescence, 90 min. max activation, %. 0.58% of 410,000 active; in the data active = max activation above about 30%
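Agonist-mode cell screen: cells plated at 1500/well and incubated overnight at 37 °C, then exposed to library compounds for 90 min at 37 °C. Detection reagent was added for 30–60 min at room temperature, and luminescence was read.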
Large screens that a line does not name were inactive. In the library only some 8.9% were active in any assay of this set; here they are far more common. Unless noted, calls come from the whole dose curve; as a rule, active = well fitted curve in the direction sought with a large enough effect; inconclusive = small, poorly fitted or top-dose-only effect, or another doubt; inactive = no such curve, though single readings can be large; an effect the other way counts as inactive or inconclusive.

Cc1cc(C)cc(NC(=O)N2CCC(CN3CCc4ccccc4C3)CC2)c1	none (no result: SW480 rereplic, KB-3-1 cytotox, KB-V1 cytotox, D3 antag, MCF10A rerep)
CCN(CC)c1ccc2nc3c(=O)n(C)c(=O)n(C)c3nc2c1	none (no result: SW480 rereplic, KB-3-1 cytotox, KB-V1 cytotox, D3 antag, MCF10A rerep)
CCc1ccc(CNCc2ccc(OCC(O)CN(C)Cc3ccccc3)cc2)nc1 (stereo not drawn)	SW480 rereplic inconclusive, KB-3-1 cytotox inconclusive, KB-V1 cytotox inconclusive, D3 antag -53.8, MCF10A rerep inconclusive
C=CCc1c(C)nc(-c2ccccc2)nc1N/N=C/c1ccncc1	SW480 rereplic 23µM
COc1ccc(OC)c(NC(=O)CSc2ncc3c(n2)-c2ccccc2N(C)S3(=O)=O)c1	none (no result: SW480 rereplic, D3 antag, MCF10A rerep)
CCc1ccc(-n2nc(C)c3c(C)cc(=O)n(CC(=O)N4CCCc5ccccc54)c32)cc1	none (no result: SW480 rereplic, D3 antag, MCF10A rerep)
COc1ccc(-c2cn(CCC(=O)O)c(-c3ccc(Cl)nc3)n2)cc1	DRD3 agonist 52
CC1CCN(Cc2c(C(=O)N/N=C/c3cc(Cl)ccc3O)nnn2-c2nonc2N)CC1	KB-3-1 cytotox 2.1µM, KB-V1 cytotox inconclusive
Cn1c(Oc2ccccc2)nc2c1c(=O)n(Cc1ccc(Cl)cc1Cl)c(=O)n2C	none (no result: SW480 rereplic, D3 antag, MCF10A rerep)
CC(=O)N1N=C2c3ccccc3CCC2C1c1ccc(F)cc1 (stereo not drawn)	KB-3-1 cytotox inconclusive, KB-V1 cytotox inconclusive, MCF10A rerep inconclusive
O=C(Nc1ccc(-c2nc3cc(Cl)ccc3o2)cc1)C1CCCO1 (stereo not drawn)	KB-V1 cytotox 10µM, MCF10A rerep inconclusive
CC(=O)NC(c1ccc(C(C)C)cc1)c1c(O)ccc2ccccc12 (stereo not drawn)	SW480 rereplic inconclusive, MCF10A rerep 18.4µM
CC(/C=C/c1ccc(O)cc1)=NNc1ccccc1	SW480 rereplic inconclusive, MCF10A rerep 23.1µM
O=c1[nH]c(CSc2nc(-c3ccc(F)cc3)cs2)nc2ccccc12	KB-V1 cytotox 5.8µM
Cc1nn(C2CCS(=O)(=O)C2)c2nc(C3CC3)cc(C(=O)Nc3ccc(C(N)=O)cc3)c12 (stereo not drawn)	none
CCCS(=O)(=O)c1c(S(=O)(=O)CCC)c2c(C)cccn2c1C(N)=O	none
C=C1C(=O)OCC2C(C(=O)O)=CC3C(C)C(C)=CC123 (stereo not drawn)	KB-3-1 cytotox inconclusive, KB-V1 cytotox inconclusive (no result: SW480 rereplic, MCF10A rerep)
O=C(c1cccs1)N(Cc1cccc(Cl)c1)C1CCS(=O)(=O)C1 (stereo not drawn)	KB-V1 cytotox 14.6µM
O=C(NCCCCCCNC(=O)OCc1ccccc1)OCc1ccccc1	none
O=C(OCc1ccccc1)N(CCCCN(CCCNCc1ccccc1)C(=O)OCc1ccccc1)CCCNCc1ccccc1	SW480 rereplic inconclusive, KB-3-1 cytotox 16µM, KB-V1 cytotox inconclusive, MCF10A rerep 5.8µM
COc1ccc(C(=O)C2CCCN(Cc3c[nH]c4ccccc34)C2)c(OC)c1 (stereo not drawn)	D3 antag -96
CC(C)CN(c1ccccc1)S(=O)(=O)c1nnc(NC(=O)c2ccco2)s1	D3 antag -86
OC(CN1CCCCC1)Cn1c2ccccc2c2ccccc21 (stereo not drawn)	none
CCCCNC(=O)c1sc(=S)n(-c2ccccc2OC)c1N	KB-V1 cytotox 21µM
CCOc1ccccc1NC(=O)N(Cc1ccc(C)o1)C1CCN(C(C)=O)CC1	none (no result: SW480 rereplic, D3 antag, MCF10A rerep)
Cc1ccc(/C=C(\C#N)C(=O)Nc2c(C)cccc2C)s1	D3 antag -80
Cc1cc(-c2nc3cccnc3s2)ccc1NS(=O)(=O)c1ccc2c(c1)OCCO2	SW480 rereplic inconclusive, MCF10A rerep 5.2µM
COc1cc2c3c(c1)C(C)=CC(C)(C)N3C(=O)C2=O	SW480 rereplic 10µM, MCF10A rerep inconclusive
O=[N+]([O-])CC(c1ccccc1)c1c[nH]c2ccccc12 (stereo not drawn)	KB-3-1 cytotox 16µM, KB-V1 cytotox inconclusive, MCF10A rerep 15µM
Cc1ccc(S(=O)(=O)N2CCOCC2)cc1C(=O)Nc1ccc(N2CCCCCC2)cc1	KB-3-1 cytotox 3.66µM, KB-V1 cytotox inconclusive, MCF10A rerep inconclusive
Cc1c(C(=O)OC2CCCCC2)[nH]c2c1C(=O)CC(c1ccccc1Cl)C2 (stereo not drawn)	KB-3-1 cytotox 4.11µM, KB-V1 cytotox inconclusive (no result: SW480 rereplic, D3 antag, MCF10A rerep)
COc1nc(Nc2ccc(OC)c(Cl)c2)nc(OC)n1	KB-3-1 cytotox inconclusive, KB-V1 cytotox 18µM
COc1ccc(-c2cc3ccccc3n2CC(O)Cn2nc(C)cc2C)cc1 (stereo not drawn)	SW480 rereplic inconclusive, D3 antag inconclusive
Cc1ccc(C)c(Nc2nn3c(=O)c4ccc(C(=O)N(C)Cc5ccccc5)cc4nc3s2)c1	none (no result: SW480 rereplic, D3 antag, MCF10A rerep)
CCOC(=O)c1ccccc1NC(=O)c1sc2nc3n(c(=O)c2c1C)CCCC3	none (no result: SW480 rereplic, D3 antag, MCF10A rerep)
c1ccc(CNc2nnnn2-c2ccccc2)cc1	KB-3-1 cytotox inconclusive, KB-V1 cytotox 21µM
O=C(NCC1CCCO1)c1cc2ccccc2nc1Cl (stereo not drawn)	D3 antag inconclusive, MCF10A rerep 0.73µM
O=c1ccn(Cc2ccccc2)c2ccccc12	none
CCn1nnc(NC(=O)COc2cc(C)ccc2C(C)C)n1	KB-V1 cytotox 14.6µM
O=C(OCC(O)C(O)C(O)C(SCc1ccccc1)SCc1ccccc1)c1ccccc1 (stereo not drawn)	SW480 rereplic inconclusive, D3 antag -67, MCF10A rerep inconclusive
COC(=O)c1ccc(C23CC4(C2)[C@H](CN(Cc2cccnc2)[C@@H]4c2ccccc2)C3c2ccccc2)cc1 (stereo partly drawn)	SW480 rereplic inconclusive, KB-3-1 cytotox inconclusive, DRD3 agonist 47.1
Cc1ccc2oc3c(c(=O)c2c1)C(c1ccccc1F)N(CCCN(C)C)C3=O (stereo not drawn)	none (no result: SW480 rereplic, KB-3-1 cytotox, KB-V1 cytotox, D3 antag, MCF10A rerep)
CCCn1c(C)cc(-c2csc(N)n2)c1C	KB-3-1 cytotox inconclusive
COC(=O)C1CCCN1C(=O)C1CCCN1C(=O)CNC(=O)OCc1ccccc1 (stereo not drawn)	D3 antag -54.5
Cc1ccc2cc(CN(C(=O)c3cccs3)c3ccccc3)c(=O)[nH]c2c1	SW480 rereplic inconclusive, MCF10A rerep inconclusive
Cc1ccc(Cn2nc(C)c(NC(=O)c3cc(-c4ccc(F)cc4)on3)c2C)cc1	none (no result: SW480 rereplic, D3 antag, MCF10A rerep)
C[C@@]12C(=O)OC(=O)[C@]1(C)C1CCC2O1	SW480 rereplic inconclusive, KB-3-1 cytotox inconclusive, KB-V1 cytotox 5.8µM, D3 antag -87
Cc1noc(-c2ccc(NC(C)c3ccccc3)c([N+](=O)[O-])c2)n1 (stereo not drawn)	none (no result: SW480 rereplic, D3 antag, MCF10A rerep)
OCCNc1ncnc2c1nnn2Cc1ccccc1Cl	D3 antag inconclusive (no result: SW480 rereplic, MCF10A rerep)
CC[C@@H](C)C(N)C(=O)O (stereo partly drawn)	none (no result: KB-3-1 cytotox, KB-V1 cytotox, D3 antag, DRD3 agonist)
COc1ccccc1NC(=O)CSC(N)=O	D3 antag -107, MCF10A rerep inconclusive
CC(=O)NC1=NN(C(C)=O)C(C)(c2cccs2)S1 (stereo not drawn)	SW480 rereplic 12µM, KB-3-1 cytotox inconclusive, MCF10A rerep 1.3µM
O=[N+]([O-])c1cnc(Sc2ccncn2)c([N+](=O)[O-])c1	KB-3-1 cytotox inconclusive (no result: SW480 rereplic, MCF10A rerep)

Assay outcomes as filed in PubChem.
